KCNQ2 pot: potentiators of rat KCNQ2 potassium channel; CHO-K1 KCNQ2, FluxOR thallium flux fluorescence; active compounds read high; B-score at 10 µM; 310,000 compounds, 0.54% hits; AID 2239;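 active = fluorescence ratio B-score at least 3 SD of library B-scores, with initial fluorescence B-score within 3 of them, cut at about 5.3 in these data; same plate scores as AID 2156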;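 also: B-score of peak minus minimum over baseline fluorescence ratio after K+ and Tl+ stimulus; positive B-score means potentiation of KCNQ2 with more thallium influx and brighter signal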
KCNQ2 inh: inhibitors of rat KCNQ2 potassium channel | 310,000 compounds, 1.1% hits | B-score at 10 µM | CHO-K1 KCNQ2, FluxOR thallium flux, 20 min; active compounds read low;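 active = fluorescence ratio B-score at most minus 3 library SDs, with starting brightness B-score within 2 library SDs, cut at about -5.5 in these data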
Kir21 conf inh: confirmation of mouse Kir2.1 potassium channel inhibitors; shares compounds with KCNQ2 pot; Kir2.1-expressing cells, FluxOR thallium flux fluorescence; active compounds read low; Tl flux remaining, % of negative control (active compounds read low), % at 10 µM; 2,300 compounds, 41% hits; AID 2032;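 active = Primary-screen hit whose thallium flux fell at least 3 control SD below untreated wells in both duplicates, with normal baseline fluorescence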;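 also: 0% = blank wells without stimulus and 100% = stimulated no-compound controls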
Target sequence (P35561 whole entry, looked up): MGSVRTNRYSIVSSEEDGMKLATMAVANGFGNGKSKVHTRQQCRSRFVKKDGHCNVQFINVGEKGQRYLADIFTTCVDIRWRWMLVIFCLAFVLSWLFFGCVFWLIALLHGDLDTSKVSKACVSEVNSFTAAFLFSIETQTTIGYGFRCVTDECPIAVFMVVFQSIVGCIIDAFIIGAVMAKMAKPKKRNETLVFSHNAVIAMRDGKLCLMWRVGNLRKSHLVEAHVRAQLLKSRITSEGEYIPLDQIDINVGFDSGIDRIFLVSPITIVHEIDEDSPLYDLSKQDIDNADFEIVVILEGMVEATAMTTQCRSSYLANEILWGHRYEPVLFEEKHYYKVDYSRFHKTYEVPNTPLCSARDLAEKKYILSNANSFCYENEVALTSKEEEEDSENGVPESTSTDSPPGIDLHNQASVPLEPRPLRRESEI
HEK293 Tl flux: counter-screen for Kir2.1 inhibitors: effect in parental HEK293 cells; shares compounds with KCNQ2 pot; FluxOR thallium flux fluorescence; 0% = unstimulated blank wells; FluxOR signal as % of negative control (100 = no effect), % at 10 µM; 2,300 compounds, 19% hits;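 active = dye signal at least 3 control SD above or below untreated wells in both duplicates, raw fluorescence within 3, either direction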;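 also: percent is based on the flux ratio of peak minus minimum fluorescence over baseline F0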
CHO-K1 Tl ctr: counter-screen for KCNQ2 potentiators: effect in parental CHO-K1 cells. AID 2282. activity increase over 3SD of controls, % at 10 µM. 1,200 compounds, 43% hits. FluxOR thallium flux fluorescence; zero = vehicle mean+3SD, 100% = vehicle-minus-blank window. shares compounds with KCNQ2 pot;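 active = signal rise of at least 3 SD above the untreated control mean, in both duplicate wells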;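 also: counter screen of KCNQ2 potentiator hits so any rise reflects channel-independent effects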
KCNQ1 sel pot: human KCNQ1 counter-target activity of KCNQ2 potentiators; shares compounds with KCNQ2 pot; CHO KCNQ1 stable, FluxOR thallium flux fluorescence; beyond 3SD, as % of vehicle-control signal; 1,200 compounds, 28% hits; activation over 3SD threshold, % at 10 µM;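 active = fluorescence ratio rise of at least 3 SD of vehicle wells above their mean, in both replicate wells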;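 also: 0% = vehicle mean plus 3 SD and 100% = vehicle minus unstimulated blank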
KCNQ2 pot confirm: rat KCNQ2 channel potentiator confirmation; AID 2287; shares compounds with KCNQ2 pot; potentiation, less the hit threshold, % at 10 µM; 1,200 compounds, 68% hits; CHO-KCNQ2 cells, FluxOR thallium flux fluorescence;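 active = fluorescence ratio rising 3 SD or more over the vehicle control mean in both replicates, plus primary screen hit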;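 also: peak minus minimum thallium fluorescence divided by baseline after K/Tl stimulus; 0% = vehicle mean plus 3 SD and 100% = vehicle minus unstimulated blank difference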
Kir2-1 sel: mouse Kir2.1 off-target activity of KCNQ2 potentiators; shares compounds with KCNQ2 pot; HEK293 Kir2.1, FluxOR thallium flux fluorescence; activity over 3SD threshold, % at 10 µM; 1,200 compounds, 2% hits;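 active = fluorescence ratio rise of at least 3 SD above the vehicle-control mean, seen in both replicates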;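 also: 0% = vehicle mean plus 3 SD and 100% = vehicle minus no-stimulus blank window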
KCNQ2 W236L MoA: KCNQ2 potentiators acting on retigabine-insensitive rat KCNQ2 W236L mutant | shares compounds with KCNQ2 pot | CHO KCNQ2-W236L, automated patch clamp current | current increase over 3SD of negative controls (%), active compounds read high, % at 25 µM | 940 compounds, 10% hits | AID 2558;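 active = current increase at least 3 SD of the untreated controls above them in both duplicate recordings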
* = called active by the depositor; i = inactive; nt = not tested or not shown. Most compounds without a hit are left out; they make up all but 1.6% or so of the library.

SMILES	KCNQ2 pot	KCNQ2 inh	Kir21 conf inh	HEK293 Tl flux	CHO-K1 Tl ctr	KCNQ1 sel pot	KCNQ2 pot confirm	Kir2-1 sel	others
c1ccc2c(NCCc3c[nH]c4ccccc34)c3ccccc3nc2c1	nt	i	38.5%*	i	nt	nt	nt	nt
CC(C)CC(=O)NC(NCC1CCCO1)C(Cl)(Cl)Cl (stereo not given)	nt	i	nt	nt	nt	nt	nt	nt
Oc1ccc(Cc2ccc(Cl)cc2)c(O)c1	5.58*	i	i	i	105.5*	-8.6	-10.3	-48.2
CC1CCCCC1NC(=O)CCCCn1c(=O)[nH]c2ccsc2c1=O (stereo not given)	1.09	i	nt	nt	nt	nt	nt	nt
C#CCNC(=O)C1=C[C@@H](c2ccc(C#C)cc2)C[C@@H](OCc2ccc(CO)cc2)O1	nt	i	65.5%*	i	nt	nt	nt	nt
C=CCNCCCCOc1c(Cl)cc(C)cc1Br	0.5	i	35.0%*	i	nt	nt	nt	nt
CCOc1cccc(CNCCO)c1OCc1ccc(Cl)cc1	0.75	i	nt	nt	nt	nt	nt	nt
O=c1c2ccccc2c(C=NCCCN2CCOCC2)c(O)n1Cc1ccc2c(c1)OCO2	0.1	i	nt	nt	nt	nt	nt	nt
O=[N+]([O-])c1ccc(N/N=C/c2ccccc2O)cc1	7.86*	i	i	74.0%*	56.3*	-19.5	-23.6	-43.5
CCNc1c(NCC)c(=O)c1=O	1.47	i	nt	nt	nt	nt	nt	nt
Cc1ccc(-c2cc(-c3n[nH]c(=S)o3)c3ccccc3n2)cc1	13.8*	i	i	485.5%*	47.4*	-12.2	167.5*	-5.7	KCNQ2 W236L MoA=i
COc1ccc(-n2nc3c(c2NC(=O)CCl)CSC3)cc1	nt	i	nt	nt	nt	nt	nt	nt
Nn1c(COc2ccccc2F)nnc1SCC(=O)NC1CCCCC1	0.03	i	nt	nt	nt	nt	nt	nt
O=C(NC1CCCC1)C(c1ccc(F)cc1)N(C(=O)c1csnn1)C1CC1 (stereo not given)	0.89	i	nt	nt	nt	nt	nt	nt
Cc1cc(C)c(Cn2c3ccccc3c3cnn(CC(=O)NCc4ccccn4)c(=O)c32)c(C)c1	13.5*	i	i	i	-40.5	-14.0	8.7*	-12.4	KCNQ2 W236L MoA=i
Cc1cccc(NC(=S)NC(=O)c2cccs2)n1	1.52	i	nt	nt	nt	nt	nt	nt
CCCCC#Cc1ccccc1CC(=O)Nc1ccccc1	7.13*	i	i	i	99.4*	-6.2	9.6*	-36.8	KCNQ2 W236L MoA=i
CC(Oc1cc2oc(=O)c3c(c2cc1Cl)CCC3)C(=O)NCc1ccccn1 (stereo not given)	nt	i	nt	nt	nt	nt	nt	nt
Cc1ccc2c(c1)N(C(=O)CCC(=O)NC1CCN(Cc3ccccc3)CC1)CC(C)O2 (stereo not given)	0.47	i	nt	nt	nt	nt	nt	nt
C=CSc1sc(Cl)c(N2CCOCC2)c1[N+](=O)[O-]	nt	i	nt	nt	nt	nt	nt	nt
N#Cc1nc(Cc2cccc3ccccc23)oc1NCCCN1CCOCC1	nt	i	52.0%*	i	nt	nt	nt	nt
O=C(Nc1nc(-c2ccccc2)c(-c2ccccc2)o1)c1ccc(F)cc1	4.25	i	i	150.0%*	nt	nt	nt	nt
CC(Oc1ccccc1)c1ccnn1S(=O)(=O)c1ccccc1 (stereo not given)	nt	i	52.0%*	i	nt	nt	nt	nt
CCc1cccc2c1NC(=O)C2(O)CC(=O)c1cccs1 (stereo not given)	0.3	i	nt	nt	nt	nt	nt	nt
CCOC(=O)c1ccc(N(C(=O)c2ccco2)C(C(=O)NC2CCCC2)c2ccncc2)cc1 (stereo not given)	nt	i	nt	nt	nt	nt	nt	nt
SMILES	KCNQ2 pot	KCNQ2 inh	Kir21 conf inh	HEK293 Tl flux	CHO-K1 Tl ctr	KCNQ1 sel pot	KCNQ2 pot confirm	Kir2-1 sel	others
Cc1noc(C)c1CCC(=O)NC1CCCN(Cc2ccc(CC(C)C)cc2)C1 (stereo not given)	nt	i	nt	nt	nt	nt	nt	nt
Cc1cc(C)c(C#N)c(OCC(=O)c2ccccc2)n1	0.86	i	nt	nt	nt	nt	nt	nt
CCOC(=O)c1cccc(OCC(O)CNCCOc2ccccc2F)c1 (stereo not given)	0.64	i	nt	nt	nt	nt	nt	nt
[N-]=[N+]=NC[C@H](Cc1ccccc1)N1CC[C@@H](NC(=O)OCc2ccccc2)CCC1=O	0.16	i	nt	nt	nt	nt	nt	nt
Nc1sc(-c2ccccc2)n[n+]1Cc1cccc2cccnc12	nt	i	i	i	nt	nt	nt	nt
CC(=O)c1ccc(N(CC(=O)NC2CCCC2)C(=O)c2csnn2)cc1	1.13	i	nt	nt	nt	nt	nt	nt
Brc1ccc(-c2noc(COc3ccc4c(c3)CCC4)n2)o1	nt	i	nt	nt	nt	nt	nt	nt
CC(C)CCNC(=O)c1ccc(CSCc2cccc(F)c2)o1	nt	i	nt	nt	nt	nt	nt	nt
O=C(Cc1ccc(-n2cnnn2)cc1)NC12CC3CC(CC(C3)C1)C2	6.18*	i	i	i	83.0*	-17.4	3.4*	-41.0	KCNQ2 W236L MoA=i
CCOC(=O)/C(C)=N/NC(=O)c1ccc([N+](=O)[O-])cc1	5.14	i	nt	nt	nt	nt	nt	nt
O=C(Nc1ccccc1O)c1cccc(S(=O)(=O)Nc2ccccc2O)c1	1.12	i	nt	nt	nt	nt	nt	nt
O=C(NNC(=O)c1ccccc1Cl)c1ccccc1Cl	0.96	i	nt	nt	nt	nt	nt	nt
Cc1ccc(C(=O)NC2(O)C(=O)c3ccccc3C2=O)cc1C	5.69*	i	i	i	-24.6	-12.7	-6.3	-36.0	KCNQ2 W236L MoA=21.6%*
Fc1ccc(Cn2cccc2C2=NC(c3ccccc3)CO2)cc1 (stereo not given)	nt	i	nt	nt	nt	nt	nt	nt
CCN1C(=O)[C@@H]2Cc3c([nH]c4ccccc34)C(c3cc(OC)c(OC)c(OC)c3)N2C1=S (stereo not given in full)	nt	i	nt	nt	nt	nt	nt	nt
COc1cccc2sc(Nc3nnc(-c4ccccc4Cl)o3)nc12	21.4*	i	i	379.0%*	-4.9	-6.4	38.1*	-21.4	KCNQ2 W236L MoA=i
Cc1ccc(-c2noc(CN(C(=O)CCCN3C(=O)c4ccccc4C3=O)C(C)C)n2)cc1	nt	i	nt	nt	nt	nt	nt	nt
COc1cccc(CN(C)C(=O)c2cc(COc3c(F)cccc3F)on2)c1	nt	i	nt	nt	nt	nt	nt	nt
Cc1ccc(NC(=O)NN2CCN(C)CC2)cc1C	0.01	i	nt	nt	nt	nt	nt	nt
Cc1ccccc1CS(=O)(=O)Cc1ccc(C(=O)NCCc2ccccc2)o1	0.29	i	nt	nt	nt	nt	nt	nt
O=C(CSc1nc2ccccc2o1)Nc1ccc(N2CCOCC2)cc1	nt	i	nt	nt	nt	nt	nt	nt
CSCCC(NC(=O)c1ccccc1Br)C(=O)NCc1ccc(F)cc1 (stereo not given)	0.1	i	nt	nt	nt	nt	nt	nt

High-throughput results: PubChem, Johns Hopkins Ion Channel Center
